TDP1 cell noCPT: qHTS for Inhibitors of human tyrosyl-DNA phosphodiesterase 1 (TDP1): qHTS in cells in absence of CPT. Potency, µM (doses to about 46.2 µM), for the others: at the top dose activity change, negative = growth inhibition, hits mostly inhibitors. DT40 Tdp1-/- hTDP1 cells, no CPT, ATP luminescence, 48 h. 420,000 tested, 15% active; also: nearly all actives have a fitted effect of over 55% in size
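Growth kinetics read by CellTiter-Glo luminescence after ≥48 hr at 37 °C. Cells: DT40 Tdp1-/- stably carrying human TDP1, 400 per well, compound exposure in the absence of CPT (DMSO vehicle).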
RORgamma inh: blocks mouse ROR gamma transcriptional activity | P51450 | Drosophila S2 Gal4-RORgamma UAS-luciferase reporter, 20 h | Potency, µM (top dose mostly 53.6 µM), for inactives: at the highest dose activity change, negative = inhibition, actives largely listed as inhibitors | 310,000 tested, 5.4% active | AID 2551; also: nearly all actives have a fitted effect of over 60% in size
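Schneider cells (Drosophila), stable Gal4 DBD–ROR gamma + UAS-luc; 1 hr cmpd preincubation; Cu2+ induction 700 uM final; 20 hr ambient; luminescence.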
ALOX12 inh: ALOX12 (human) lipoxygenase inhibition; P18054; 580,000 tested, 1.1% active; purified 12hLO, xylenol orange hydroperoxide absorbance; Potency, µM (doses to about 108 µM), without a hit: top-dose activity change, negative = inhibition, actives largely listed as inhibitors; AID 1671190
Target sequence (P18054 whole entry, looked up): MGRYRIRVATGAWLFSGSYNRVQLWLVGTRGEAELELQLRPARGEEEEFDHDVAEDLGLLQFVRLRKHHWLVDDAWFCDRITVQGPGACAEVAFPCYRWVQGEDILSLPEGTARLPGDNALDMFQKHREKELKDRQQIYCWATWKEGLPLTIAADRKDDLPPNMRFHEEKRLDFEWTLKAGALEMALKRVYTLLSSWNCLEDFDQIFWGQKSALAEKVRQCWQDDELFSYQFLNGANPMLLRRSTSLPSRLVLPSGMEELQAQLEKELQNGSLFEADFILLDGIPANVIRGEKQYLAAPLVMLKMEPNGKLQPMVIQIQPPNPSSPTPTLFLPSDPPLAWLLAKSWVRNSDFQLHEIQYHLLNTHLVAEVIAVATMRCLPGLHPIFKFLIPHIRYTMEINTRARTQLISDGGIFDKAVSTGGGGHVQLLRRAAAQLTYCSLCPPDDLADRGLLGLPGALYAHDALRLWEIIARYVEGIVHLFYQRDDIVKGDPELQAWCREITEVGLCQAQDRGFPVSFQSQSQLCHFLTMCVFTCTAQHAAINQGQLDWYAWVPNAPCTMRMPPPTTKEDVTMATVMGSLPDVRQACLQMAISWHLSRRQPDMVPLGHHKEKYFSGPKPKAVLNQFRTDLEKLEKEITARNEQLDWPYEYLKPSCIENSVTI
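Purified human 12hLO (150 nM final) in 25 mM Hepes, 0.01% Triton X-100, pH 7.0 was preincubated 15 min at room temperature with compound. Then 40 uM arachidonic acid was added, 30 min. Hydroperoxide was read by Fe-XO absorbance ratio 573/405 nm.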
DT40 TDP1 CPT: DT40-hTDP1 cell growth loss with CPT. chicken DT40 Tdp1-/-;hTDP1 cells + 20 nM CPT, ATP luminescence, 48 h. Potency, µM (series often up to 46.2 µM), for the others: top-dose activity change, negative = growth inhibition, hits mostly inhibitors. 420,000 tested, 12% active; also: nearly all actives have a fitted effect of over 55% in size
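Cell growth measured by CellTiter-Glo luminescence after a minimum 48 h, 37 C compound exposure with 20 nM CPT in Tdp1-knockout DT40 cells stably expressing hTDP1, seeded 400/well; qHTS titration format.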
Gal4-VP16 FLuc: Gal4-VP16 reporter inhibition counter-screen; Potency, µM (doses to about 53.6 µM), without a hit: top-dose activity, negative = inhibition, actives largely listed as inhibitors; 310,000 tested, 3.5% active; Drosophila S2 Gal4-VP16 UAS-luciferase, luminescence, 20 h;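 also: Gal4-VP16 expression switched on by copper sulfate through the metallothionein promoter; nearly all actives have a fitted effect of over 50% in size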
ELG1 repair inh: ELG1-dependent DNA repair inhibition. Potency, µM (top dose mostly 46.1 µM), for inactives: at the highest dose activity change, negative = inhibition, usual class: inhibitors. HEK293T ELG1-luciferase reporter, luminescence, 16 h; DNA damage induced by 5-fluorouridine. 330,000 tested, 2.3% active; also: nearly all actives have a fitted effect of over 55% in size
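Step one: seed 2,000 cells per well. Step two: pin-transfer compound or DMSO alongside 5-fluorouridine. Step three: incubate 16 hr, 37 °C, 5% CO2. Step four: add ONE-Glo, wait 30 min, read luminescence.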
An asterisk follows results filed as active; i = inactive; ? = inconclusive; . = no result shown; [ ] = dose if it differs, or a comment. Only some compounds are listed: those with a hit (about 15% of all), similar ones and a draw of the others. Calls follow the shape of the dose curve; as a rule, active = well fitted curve in the direction sought with a large enough effect; inconclusive = small, poorly fitted or top-dose-only effect, or another doubt; inactive = no such curve, though single readings can be large; an effect the other way counts as inactive or inconclusive. % is scaled to controls: 0 for no effect and ±100 for the full control effect; potency is read from the fitted curve at half-maximal effect.

SMILES	TDP1 cell noCPT	RORgamma inh	ALOX12 inh	DT40 TDP1 CPT	Gal4-VP16 FLuc	ELG1 repair inh
CN(C)Cc1c(C(=O)N/N=C/c2ccccc2OCc2c(F)cccc2Cl)nnn1-c1nonc1N	5.2µM*	?	7%	4.1µM*	-7%	?
CCCCn1c(CCCNC(=O)c2ccco2)nc2ccccc21	15µM*	14%	0%	?	-3%	-6%
CC(C)(C)C(=O)NC(=S)Nc1cccc(C(=O)O)c1	1%	-29%	?	7%	-10%	?
CCN(C(=O)c1cc(Cl)ccc1Cl)C1CCS(=O)(=O)C1 (centres undefined)	-6%	.	2%	-4%	.	0%
CCCCN(CCCC)S(=O)(=O)c1ccc(NC(=O)c2ccc([N+](=O)[O-])cc2Cl)cc1	21µM*	-36%[10 µM]	0%	?	-16%	?
COC(=O)C1(C(=O)OC)C[C@H](/C=C/c2ccccc2)N(Cc2ccccc2OC)[C@@H]1c1ccccc1	15µM*	.	-2%	?	.	.
COc1cccc(CN(C)CC(C#N)CCC#N)c1OC (centres undefined)	.	.	3%	.	.	.
COCCn1c(=O)c2c(nc(-n3nc(C)cc3C)n2Cc2ccc(F)cc2)n(C)c1=O	.	.	28%	.	.	.
O=Cc1cc(Cl)ccc1OCCN1CCC(Cc2ccccc2)CC1	16µM*	-15%	2.2µM*	?	-23%	-10%
Cc1ccc(-n2c(SCc3cn4ccsc4n3)nc3ccccc3c2=O)cc1	21µM*	-38%	i	?	8%	?
CSc1nc2sc3c(c2c(=O)[nH]1)CCCC3	-13%	22%	i	7%	1%	?
CCCCNC(=S)NC1CCCC1	-28%	10µM*	-15%	-19%	18µM*	-1%
CC1CN(S(=O)(=O)c2cccc(C(=O)Nc3cc(Cl)ccc3N3CCOCC3)c2)CC(C)O1 (centres undefined)	15µM*	.	0%	?	.	-20%
O=C(C1CCCC1)N1C[C@@H](COc2ccncc2)[C@H](c2ccccn2)C1	.	.	18%	.	.	.
Nc1ccc(Nc2ccccc2N)cc1	10µM*	?	?	5.2µM*	-4%	18%
Cc1[nH]c2ccccc2c1N=Nc1c(C)n(C)n(-c2ccccc2)c1=O	?	29%	?	21µM*	-6%	13µM*
C/C=C(/C)C(=O)O[C@@H]1c2cc3c(c(OC)c2-c2c(cc(OC)c(OC)c2OC)[C@@H](OC(C)=O)[C@@H](C)[C@H]1C)OCO3	16µM*	27%	.	18µM*	0%	-7%
O=C(CCC(=O)OCc1ccc(C(=O)Oc2ccc(Cl)cc2)cc1)Nc1ccccc1	7%	-38%	-3%	-1%	-13%	?
CCC(=O)Nc1ccc(NC(=O)CSc2nnnn2-c2ccc(OC)cc2)cc1	-19%	5%	0%	-10%	4%	0%
COC(=O)c1cc(OC)c(OC)cc1NC(=O)C1CCC(=O)N1S(=O)(=O)c1ccc(C)cc1 (centres undefined)	18µM*	-36%	?	21µM*	-2%	-17%
Cc1cc2cc(CNC(=O)Cc3ccc([N+](=O)[O-])cc3)ccc2n1C	-14%	5%	-21%	-7%	-6%	0%
CCCn1cnc2nc(CSc3ccccc3NC(=O)c3cccc(Cl)c3)cc(=O)n21	.	.	0%	.	.	.
CCOC(=O)c1ccc(NC(=O)C2CC2)cc1	6.5µM*	26%[10 µM]	-21%	8.2µM*	7%	?
O=C(CCSc1ccc(Br)cc1)Nc1cccnc1	23µM*	11%	-10%	14%	-4%	-4%
CCOCCN1C(=O)COC[C@@H]1[C@H](O)c1ccc(NC(=O)Cc2ccccc2)cc1	.	.	18%[176 µM]	.	.	.
SMILES	TDP1 cell noCPT	RORgamma inh	ALOX12 inh	DT40 TDP1 CPT	Gal4-VP16 FLuc	ELG1 repair inh
Cc1ccc(Sc2ccc(NC(=O)c3cc(C)ccc3C)cc2)c(C)c1	.	.	-1%	.	.	.
COC(=O)c1ccc(-n2c(C)cc(/C=N/Nc3nc(C)cc(=O)[nH]3)c2C)cc1	16µM*	?	64%	15µM*	-16%	-19%
C#CCSC1=C(C#N)C(c2cccs2)C(C(=O)OCC)=C(C)N1 (centres undefined)	?	23%	-11%	?	?	-27%
C[C@@H]1CCCCO[C@@H](CN(C)Cc2ccc(Cl)c(Cl)c2)[C@@H](C)CN([C@H](C)CO)C(=O)c2cc(NC(=O)Nc3ccccc3)ccc2O1	21µM*	.	-19%	23µM*	.	.
O=C(CCNC(=O)c1ccc(Br)cc1)Nc1nccs1	-5%	-6%	i	-14%	-2%	13%
COc1cccc(/C=C/c2nc(C#N)c(N3CCN(C(C)=O)CC3)o2)c1	.	.	-21%	.	.	.
CONC(=O)CC1Sc2ccc(Cl)cc2NC1=O (centres undefined)	.	.	20%	.	.	.
O=C(c1cccc(F)c1)N1CCCC(Cc2noc(-c3ccccc3)n2)C1 (centres undefined)	.	.	29%	.	.	.
CC(C)c1ccc(OCC(=O)NCC(c2ccc(Cl)cc2)N2CCOCC2)cc1 (centres undefined)	18µM*	.	4%	?	.	.
C=CCNC(=S)Nc1cc(Cl)ccc1Cl	.	.	19%	.	.	.
Cc1cccc(C(=O)NC(C)c2ccc(-n3ccnc3)cc2)c1C (centres undefined)	14%	.	8%	-15%	.	.
COc1cc2ncnc(NCc3ccc(C)o3)c2cc1OC	21µM*	18%	-23%	?	10%[10 µM]	-15%
CC1CCCCN1C(=O)CN1CCC(c2cc3ccccc3[nH]2)CC1 (centres undefined)	.	.	0%	.	.	.
CCCNC(=S)NCCN1CCCCC1	-9%	-2%	0.63µM*	-6%	-10%	?
O=C(Nc1ccc(N2CCOCC2)c(Cl)c1)C1CCCCC1	16µM*	1%	-6%	21µM*	0%	21µM*
O=C(N/N=C/c1cc(Cl)ccc1O)c1cccnc1	1µM*	1.1µM*	2%	0.92µM*	0.71µM*	?
CNC(=S)N(C)/N=C1/C(=O)N(Cc2c(Cl)cccc2Cl)c2ccccc21	18µM*	.	?	15µM*	.	-19%
Cc1cccc(CNc2cc(-c3ccc(N(C)C)cc3)ncn2)c1	?	?	-11%	-25%	-7%	.
Cc1[nH]nc2nc(SCC(=O)NCCC3=CCCCC3)n(-c3ccc(Br)cc3)c(=N)c12	8.2µM*	?	-16%	12µM*	?	8%
COc1ccc(C(=O)N[C@@H]2CCC[C@@H]2C(=O)NCCCN2CCCc3ccccc32)cc1	.	.	276%	.	.	.
Cc1cnc2c(S(=O)(=O)NC(c3cccs3)C(C)C)cccc2c1 (centres undefined)	.	.	-10%	.	.	.

Source: PubChem BioAssay
